{"source": "the supplement of paper PMC8728848", "note": "The full list was thinned out, with the strongest signals kept by preference."}
{"system": "Man(a1-2)Man(a1-2)Man(a1-3)Man", "assay": "glycan array binding signal (z-score within array); higher = stronger binding", "settings": "glycan notation: IUPAC condensed, linker removed", "procedure,_shortened": "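Arrays were curated from the Consortium for Functional Glycomics database, 3228 in total, and kept only where the protein sequence was available. Binding is expressed as a within-array Z-score. This score was averaged across arrays of the same protein sequence at different concentrations or buffers and across linkers, and negative values can be read as non-binding.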"}
{"substance": "SRLC (Mus musculus), Q8VIF6", "glycan array binding signal (z-score)": -0.206}
{"substance": "C3b (Homo sapiens), P01024", "glycan array binding signal (z-score)": 0.007}
{"substance": "Avaren (Actinomycete K97)", "glycan array binding signal (z-score)": 2.52}
